In PubChem BioAssay AID485364 (National Center for Advancing Translational Sciences (NCATS), 2010):
In all, about 360,000 compounds went through this assay and about 11,000 (3.1%) were called active. About 4% were inconclusive and are not listed. This is one part of a sample in which actives are shown more often than they occur. Calls follow the shape of the dose curve; as a rule, active = well fitted inhibition curve with a large enough effect; inconclusive = small, poorly fitted or top-dose-only effect; inactive = no such curve, though single readings can be large or run the other way.

Biological target: Schistosoma mansoni thioredoxin glutathione reductase (TGR) (UniProt Q962Y6)
Experiment: qHTS Assay for the Inhibitors of Schistosoma Mansoni Peroxiredoxins; also: nearly all actives have a fitted effect of over 60% in size
Details: purified TGR, DTNB reduction, TNB absorbance 405 nm; series mostly up to 114 µM; activity change, negative = inhibition: at the top concentration
How it was run: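 Kinetic colorimetric format: TGR-catalysed, NADPH-driven DTNB reduction monitored via TNB absorbance. Enzyme dispensed at 20 nM; compound exposure 15 min at room temperature before reaction start.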
% is scaled to controls: 0 for no effect and ±100 for the full control effect; potency is read from the fitted curve at half-maximal effect.

| Compound | activity change, negative = inhibition | Potency |
| --- | --- | --- |
| c1ccc(CSc2nnc(-c3ccco3)c(-c3ccco3)n2)cc1 |  | 2.82 µM (active) |
| O=C(c1ccco1)N(Cc1nc2ccccc2c(=O)[nH]1)C1CCCC1 | -35.5% (inactive) |  |
| Cc1ccc(C(=O)OC2=CC(=O)CC(C)(C)C2)cc1 |  | 44.7 µM (active) |
| C=CCc1c(C)nc2cc(-c3ccccc3)[nH]n2c1=O | 72.4% (inactive) |  |
| O=C(CC1OC(=O)c2ccccc21)NC1CCCCC1 (stereo not drawn) | -20.2% (inactive) |  |
| NC(=O)CSc1oc(-c2cccs2)nc1S(=O)(=O)c1ccccc1 | -20.4% (inactive) |  |
| O=C(NCc1ccc2c(c1)CCN2C(=O)c1ccccc1)c1ccccc1 | 2.49% (inactive) |  |
| Clc1ccccc1CSc1nnc(-c2ccco2)c(-c2ccco2)n1 |  | 7.94 µM (active) |
| Cc1cc(=O)n2[nH]c(-c3cccc(Cl)c3)cc2n1 | 27.6% (inactive) |  |
| COC(=O)NNC1=CC(=O)CC(C)(C)C1 | -7.66% (inactive) |  |
| CC(Sc1oc(-c2ccco2)nc1S(=O)(=O)c1ccc(Br)cc1)c1ccccc1 (stereo not drawn) | -2.2% (inactive) |  |
| CN(C)S(=O)(=O)c1ccc(NC(=O)N2CCOCC2)cc1 | 9.09% (inactive) |  |
| C#CCOCCOCCOCCNc1nc(N2CCN(C(=O)[C@H](Cc3ccc(O)cc3)n3cc(C(N)CC(C)C)nn3)CC2)nc(N2CCN(C(=O)[C@H](CCC(=O)O)n3cc(C(N)[C@H](C)CC)nn3)CC2)n1 (stereo partly drawn) | -25.3% (inactive) |  |
| Cc1ccc2oc(=O)c3cnn(CC(=O)N4CCN(c5cccc(Cl)c5)CC4)c3c2c1 | 2.82% (inactive) |  |
| Cc1ccc(NC(=O)CCCn2c(=O)c3cccn3c3ccccc32)cc1Cl | -2.7% (inactive) |  |
| CC(C)c1ccc(NC(=O)c2cc(S(=O)(=O)N3CCc4ccccc4C3)ccc2F)cc1 | 1.91% (inactive) |  |
| O=C(NCc1ccco1)c1cc2sccc2n1Cc1ccc(F)cc1 | -20.7% (inactive) |  |
| CCCc1cc(=S)n2c([nH]c3ccccc32)c1C#N |  | 0.631 µM (active) |
| O=C(c1ccco1)N1CCN(C(=O)c2ccc(COc3ccc(F)cc3)o2)CC1 |  | 44.7 µM (active) |
| Cc1cc(Br)ccc1NC(=O)Cn1cnc2sc(C)c(S(=O)(=O)N3CCN(C)CC3)c2c1=O | -2.56% (inactive) |  |
| CSc1ccc(NC(=O)Cn2nnnc2-c2ccccc2F)cc1 | 3.69% (inactive) |  |

| Compound | activity change, negative = inhibition | Potency |
| --- | --- | --- |
| Fc1ccc(C(Nc2ccc(Cl)c(C(F)(F)F)c2)c2nnc(-c3ccccc3)o2)cc1 (stereo not drawn) | -1.3% (inactive) |  |
| Cc1ccc(C(=O)C(=S)N2CCOCC2)cc1 | -13.4% (inactive) |  |
| CCc1ccc2ncc3c(-c4ccc(C)cc4)nn(CC(=O)NCc4ccccc4)c3c2c1 | -0.883% (inactive) |  |
| Cc1ccc(C(=O)Oc2ccc(C(=S)N3CCOCC3)cc2)cc1 | -7.9% (inactive) |  |
| C#CCOCCOCCOCCNc1nc(N2CCN(C(=O)[C@H](CCC(=O)O)n3cc(C(N)CO)nn3)CC2)nc(N2CCN(C(=O)[C@H](Cc3ccc(O)cc3)n3cc(C(N)[C@H](C)CC)nn3)CC2)n1 (stereo partly drawn) |  | 35.5 µM (active) |
| CC(=O)c1ccc(NC(=O)c2nc(-c3ccc(C)cc3)n3c2CCCCC3)cc1 | -15.5% (inactive) |  |
| O=C(Nc1ccc(OC(F)(F)F)cc1)C1CCCN(S(=O)(=O)c2ccc(Br)s2)C1 (stereo not drawn) | 12% (inactive) |  |
| COc1ccccc1CNc1nc2ccc(Cl)cc2n2cnnc12 | -0.742% (inactive) |  |
| Cc1ccc(OCC(=O)OCc2cc(=O)n3nc(C4CC4)sc3n2)cc1 | -6.56% (inactive) |  |
| COc1cc(OC)cc(C(=O)Nc2c(C(=O)Nc3ccc(F)cc3)oc3ccccc23)c1 | 4.09% (inactive) |  |
| COC(=O)c1ccc(NC(=O)CCc2c(C)nc3c(c(C)nn3-c3ccc(C)cc3)c2C)cc1 | -15.6% (inactive) |  |
| O=C(OCc1cc(Cl)ccc1OC(F)F)c1cccnc1 | -4.95% (inactive) |  |
| Cc1ccc(-c2c3c(=O)n(C)c(=O)n(C)c3cn2-c2ccccc2O)cc1 | -26.9% (inactive) |  |
| Cc1ccc(C(=O)N/N=C\c2cc(Br)c(Br)o2)cn1 |  | 22.4 µM (active) |
| O=S(=O)(c1ccc(Br)cc1)c1nc(-c2ccccc2)oc1N1CCOCC1 | -40.2% (inactive) |  |
| O=S(=O)(c1cc(Cl)ccc1Cl)N1CCN(Cc2ccco2)CC1 | -16.2% (inactive) |  |
| O=C(CSc1nnc(-c2c[nH]c3ccccc23)o1)c1ccccc1 | -1.66% (inactive) |  |
| Cc1nc(CN2CCN(C(=O)CCc3nnc(Cc4c[nH]c5ccccc45)o3)CC2)cs1 |  | 39.8 µM (active) |
| CC(Nc1ccc(-c2nc(-c3ccco3)no2)cc1[N+](=O)[O-])c1ccccc1 (stereo not drawn) |  | 31.6 µM (active) |
| CC/C(O)=N\S(=O)(=O)c1ccc(N=NN(C)C)cc1 | 9.42% (inactive) |  |
| CC(C)C(=O)Nc1nc2c(s1)CC(C(C)(C)C)CC2 (stereo not drawn) | -0.633% (inactive) |  |

| Compound | activity change, negative = inhibition | Potency |
| --- | --- | --- |
| Cc1nn(C)c2c1c(C(F)(F)F)cc(=O)n2C(C)C(=O)NCc1ccc(Cl)cc1 (stereo not drawn) | -2.62% (inactive) |  |
| COc1ccc(CCN2C(=O)N(c3cccc(OC)c3)C(=O)C2CC(=O)Nc2ccccc2)cc1 (stereo not drawn) | 2.12% (inactive) |  |
| CCC1CCCCN1C(=S)Nc1ccc(C(C)=O)cc1 (stereo not drawn) | -6.57% (inactive) |  |
| COc1ccc(-c2cc(-c3nc(-c4cc(OC)c(OC)c(OC)c4)no3)[nH]n2)c(OC)c1 | 6.07% (inactive) |  |
| CCC(=O)CC(c1ccc([N+](=O)[O-])cc1)c1c(O)c2ccccc2oc1=O (stereo not drawn) | 2.09% (inactive) |  |
| Cc1cc(-c2ccc(/C=N/n3cnnc3)o2)c([N+](=O)[O-])cc1C |  | 35.5 µM (active) |
| COc1ccc(NC(=O)CCC(=O)Nc2cc(OC)c(NC(=O)c3ccco3)cc2OC)c(OC)c1 | 1.32% (inactive) |  |
| Nn1c(SCC(=O)Nc2nccs2)nnc1-c1ccco1 | -2.49% (inactive) |  |
| O=C(/C=C/c1ccccc1Cl)Nc1ccc(S(=O)(=O)Nc2ncccn2)cc1 | 6.23% (inactive) |  |
| CCCCCCC(=O)N(O)C1CC(=O)N(c2ccccc2)C1=O (stereo not drawn) |  | 0.282 µM (active) |
| COC(=O)c1cc(NC(=O)CCc2c(C)nc3c4c(C)cc(C)nc4nn3c2C)cc(C(=O)OC)c1 | -4.76% (inactive) |  |
| C=CCN(N=Nc1cccc([N+](=O)[O-])c1)c1cccc([N+](=O)[O-])c1 |  | 20 µM (active) |
| Cc1ccc(C)c(N2CCN(C(=O)Cc3c(C(=O)O)c(C)cn3C)CC2)c1 | -12% (inactive) |  |
| Cc1nc(-c2ccc(Cl)cc2)sc1C1(C)CC(c2ccccc2F)=NO1 (stereo not drawn) | -13.9% (inactive) |  |
| Cc1onc(-c2ccc(F)cc2F)c1C(=O)Nc1cccc(C(F)(F)F)c1 | 0.861% (inactive) |  |
| CCCOC(=O)CC1C(=O)NCCN1Cc1ccc(F)cc1 (stereo not drawn) | 0% (inactive) |  |
| COc1ccccc1/C=C/C1=NC(=C\N(C)C)/C(=O)O1 | -9.84% (inactive) |  |
| CCCCCCn1nnc2sc(-c3ccccc3)cc2c1=O | 0.709% (inactive) |  |
| COc1cc(Br)cc(/C=N/c2ncn[nH]2)c1O | 5.17% (inactive) |  |
| CCN(CCCNC(=O)c1cc(Nc2ccc(OC)cc2)nc2ccccc12)c1cccc(C)c1 | -0.0604% (inactive) |  |
| COc1ccccc1C(=O)NCCC(=O)NN1C(=O)NC2(CCCCC2)C1=O | 4.64% (inactive) |  |
